High-throughput results: PubChem, Broad Institute
Tgondii IFNg: T. gondii growth inhibition with IFN-gamma, primary screen, cell-based; Toxoplasma gondii growth in IFN-gamma-treated host cells; active compounds read low; activity change, negative = inhibition, % (concentration not given with the values); 69,000 compounds, 3.8% hits; in the data active = activity change below about -70%, passing the limit was not always enough;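 also: host cells are HeLa cells infected with Toxoplasma gondii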
* = called active by the depositor; i = inactive; ! = a repeat was not active. The full list was thinned out, with hits kept by preference.

SMILES	Tgondii IFNg
COc1ccccc1CC(=O)Nc1ccc(-c2nc(Cn3cc(C)cn3)c(C)o2)cc1	-95*
CCCCN(CCCC)CCCNC(=O)C1=C(C)C(=O)OC12CCN(S(=O)(=O)CC)CC2	0
COCC(C)(C)C(=O)NCC1CCCN(C2CCCC2)C1 (configuration not stated)	15
COCCC(=O)N1Cc2nccn2CC(COc2cccnc2)C1 (configuration not stated)	-3
COc1ccccc1OCC(=O)NCCc1csc(-c2cccc(F)c2)n1	48
COc1ccc(C(C)NC(=O)c2cn3c(n2)CCCC3)cc1OC (configuration not stated)	110
Cn1cnc2c(NCc3ccccc3)nc(NCCO)nc21	7
COc1cc(C(=O)Nc2ccc(-n3ccnc3C(C)C)cc2)nc(OC)n1	-29
COc1ccc(Cl)cc1NC(=O)Cn1ncc2c(N3CCN(c4ccccc4)CC3)ncnc21	-82*
Cc1cccn2c(=O)c(/C=C/C3=CCN(C)CC3)c(N3CCN(C)CC3)nc12	-9
CCn1c(-c2cc(NC(=O)c3cnccn3)n[nH]2)cc2ccccc21	78
O=C(Nc1ccccc1F)c1c(O)c2cccnc2n(-c2cccc(F)c2)c1=O	25
Cc1cc(Nc2cc(C)on2)nc(C2CCN(C(=O)CN)C2)n1 (configuration not stated)	9
CCN(CC)CC1CCC2(COCCN(C(=O)c3cscn3)C2)O1 (configuration not stated)	3
CCC1c2cccn2CCN1C(=O)c1cccc(NCc2cccnc2)c1C (configuration not stated)	2
COc1cccc(C(=O)NCCc2csc(-c3cccc(F)c3)n2)c1	-48
CCc1ncc(C(=O)N2CCc3[nH]c4ccc(OC)cc4c3C2)cn1	3
Cc1nc(-c2ccc(Cl)cc2)sc1-c1ccnc(SCc2ccccc2)n1	-62
CN(Cc1cc(-c2ccncc2)no1)Cc1ccc(Cl)cc1F	-90*
CN1CCOc2cc(C(=O)N[C@@H]3C[C@@H](CO)N(C)C3)ccc21	3
Cc1cc(CN(CCN2CCOCC2)Cc2cccnc2)c(C)n1-c1ccccn1	-29
CN(C)CC1(O)CCCN(C(=O)c2cnc(-c3cccnc3)nc2)C1 (configuration not stated)	-2
Cc1ccc2c(c1C)-n1cccc1C1(CCN(C(=O)c3cccnc3)CC1)N2	24
Clc1ccc(-c2csc(-c3ccc(-n4cncn4)nc3)n2)cc1	4
Cc1ccc(C(=O)N2CCC(N3CCOCC3)CC2C(=O)O)cc1C (configuration not stated)	-1
SMILES	Tgondii IFNg
Cc1cnc(CNC(=O)c2c(=O)c3ccc(N4CCCN(C)CC4)nc3n3c2sc2ccccc23)cn1	-81*
CCCN1C(=O)CCc2cc(C(=O)N3CCOCC3)ccc21	-14
CCN1CCC2(CC1)CC(NC(=O)c1csnn1)c1ccccc1O2 (configuration not stated)	14
COc1ccc(S(=O)(=O)Nc2ccc3c(c2)C(=O)N([C@H](C)CO)C[C@@H](C)[C@H](CN(C)Cc2ccc(C(F)(F)F)cc2)OCCCC[C@@H](C)O3)cc1	-119*
CCc1ccc(S(=O)(=O)Nc2ccc3c(c2)CCC(=O)N3CCOC)cc1	-25
CCc1ccn2cc(-c3cc(-c4ccccc4)no3)nc2c1	-81*
Cc1ccc(C2c3[nH]c4ccccc4c3CCN2C(=O)c2cccc(F)c2)cc1 (configuration not stated)	-129*
Cc1cccc(-c2nnn3c2COC(CNCc2nccs2)C3)c1 (configuration not stated)	i
CN1C/C=C/CCOc2cccc(c2)-c2ccnc(n2)Nc2cccc(c2)C1	-84*
Cn1ccnc1-c1nccn1CCc1cccc(F)c1	2
CC(CC(=O)O)S(=O)(=O)c1ccc(Cl)cc1 (configuration not stated)	12
O=C(Nc1ccc(F)c(Cl)c1)c1c(O)c2cccnc2n(-c2cccc(F)c2)c1=O	-102*
CC(C)(C)NC(=O)N1CCC(Nc2nccc(C(F)(F)F)n2)CC1	-62
COc1ccccc1-c1cccc(C(=O)N(Cc2cnn(C)c2)C2CC2)c1	-13
Cc1cnn(Cc2nc(-c3ccc(NC(=O)c4ccc(Cl)s4)cc3)oc2C)c1	63
CC(=O)c1ccc(NS(C)(=O)=O)c(Oc2ccc(F)cc2F)c1	3
Cc1nnc(NC(=O)C2CC(=O)N(CCc3c[nH]c4ccc(Cl)cc34)C2)s1 (configuration not stated)	45
O=C(NC1C=CS(=O)(=O)C1)C(=O)N1CCc2ccccc2C1 (configuration not stated)	-5
CCn1c(=O)c(-c2nc(-c3ccccc3Br)no2)c(O)c2ccc(F)cc21	-16
O=C(Nc1nccs1)c1cccc(CN2CCCC2c2ccccn2)c1 (configuration not stated)	7
O=c1[nH]nc(-c2cc3c(s2)CCCC3)o1	-100*
O=C(O)c1cc(-c2ccc3c(c2)OCO3)nc2ccc(Br)cc12	8
Cc1oc(-c2ccc(NC(=O)c3cc(F)ccc3Cl)cc2)nc1Cn1cccn1	-92*
COC(=O)[C@@H]1C[C@@H](N(C)C)CN1S(=O)(=O)c1c(C)cccc1Cl	-6
CC(=O)N1CCc2[nH]c3ccc(C(=O)N4CCCC4)cc3c2C1	191
SMILES	Tgondii IFNg
COCCN1C2(CCN(Cc3nccs3)C2)c2ccccc2S1(=O)=O (configuration not stated)	3
CCCOc1ccc(-c2noc(-c3c(O)c4ccc(F)cc4n(CC)c3=O)n2)cc1	28
Cc1oc(C2CCN(C(=O)Cc3ccccc3Cl)CC2)nc1C(=O)N1CCOCC1	-35
Cc1csc(-c2cc(S(=O)(=O)NCCCN3CCC(C)CC3)c(C)s2)n1	-11
O=C(NC1CCC1)[C@H]1C[C@H]2CN(Cc3ccc(Cl)cc3)C[C@H]1O2	-93*
COc1cccc(-n2c(=O)c(C(=O)NCc3ccc(F)cc3F)c(O)c3cccnc32)c1	50
O=C(OCc1ccc(C(F)(F)F)cc1)c1cc(Cl)cc(Cl)c1	-22
O=C(Cn1c(=O)cc(-c2nc(C3CC3)no2)c2ccccc21)NCc1ccc(F)cc1	10
Cc1cc(C)n(CCCN(C)C(=O)[C@H]2CCCO2)n1	-5
Cc1ccc(OCC(=O)NCCc2csc(-c3ccc(F)cc3)n2)cc1	2
COC(=O)C1CC23C=CNC4CCC5(c6ccccc6NC15C2C)C43 (configuration not stated)	-86*
